Here are results for 10 compounds from article PMC5540273 (PLoS ONE, 2017).

One assay has as its system FGFR1. The following applies: concentration: 1 μM, replicates: in singlicate; n = 1.
Another assay deals with FGFR2. The conditions noted are these: concentration: 1 μM, replicates: in singlicate; n = 1.
The test system of another assay is FGFR3. The following applies: concentration: 1 μM, replicates: in singlicate; n = 1.
The subject of a further assay is FGFR4. The conditions noted are these: concentration: 1 μM, replicates: in singlicate; n = 1.
Another assay has as its system FGR. The conditions noted are these: concentration: 1 μM, replicates: in singlicate; n = 1.
For the next assay, the system named is FLT1. The conditions noted are these: concentration: 1 μM, replicates: in singlicate; n = 1.
For the next assay, the system named is FLT3-autoinhibited. The following applies: concentration: 1 μM, replicates: in singlicate; n = 1.
For another assay, the system named is FLT3. The conditions noted are these: concentration: 1 μM, replicates: in singlicate; n = 1.
For another assay, the system named is FLT4. The following applies: concentration: 1 μM, replicates: in singlicate; n = 1.
Another assay concerns FRK. The following applies: concentration: 1 μM, replicates: in singlicate; n = 1.
For the next assay, the system named is FYN. The conditions noted are these: concentration: 1 μM, replicates: in singlicate; n = 1.
The next assay has as its system GAK. The following applies: concentration: 1 μM, replicates: in singlicate; n = 1.
A further assay deals with T1, GCN2(Kin.Dom.2,S808G).
T1 construct: gene EIF2AK4
The conditions noted are these: concentration: 1 μM, replicates: in singlicate; n = 1.

Another assay deals with GRK1. The following applies: concentration: 1 μM, replicates: in singlicate; n = 1.
The test system of another assay is T2, GRK2.
T2 construct: gene ADRBK1
The following applies: concentration: 1 μM, replicates: in singlicate; n = 1.

The next assay relates to T3, GRK3.
T3 construct: gene ADRBK2
The following applies: concentration: 1 μM, replicates: in singlicate; n = 1.

The test system of a further assay is GRK4. The following applies: concentration: 1 μM, replicates: in singlicate; n = 1.
The next assay relates to GRK7. The conditions noted are these: concentration: 1 μM, replicates: in singlicate; n = 1.
In another assay the test system is GSK3A. The following applies: concentration: 1 μM, replicates: in singlicate; n = 1.
In a further assay the test system is GSK3B. The conditions noted are these: n = 1.
Setting [1] is: concentration: 1 μM, replicates: in singlicate.

Where two headings read alike, the source gives them in different places.
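Note: KINOMEscan kinase panel screen.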

Turning to `O=C(Nc1c(F)cccc1F)c1cc(C(=O)c2ccccc2F)c[nH]1` [GSK1326180], the “%Inh” value is recorded as 0% with FGFR1; 0% in the assay on FGFR2; 5% in the assay with FGFR3; 0% in the assay with FGFR4; 0% in the assay on FGR; 6% in the assay on FLT1. The “%Inh” value is recorded as 0% in the assay with FLT3-autoinhibited; 1% with FLT3; 0% with FLT4; 7% in the assay with FRK; 0% with FYN; 0% with GAK. The “%Inh” value in the assay on GCN2(Kin.Dom.2,S808G) is listed as 0%; in the assay on GRK1, 0%; in the assay on GRK2 it was 0%; in the assay on GRK3, 35%; in the assay on GRK4 it was 0%; in the assay on GRK7, 0%. In addition, the “%Inh” value in the assay on GSK3A amounted to 10%; in the assay on GSK3B (setting [1]) it was 1%.
Regarding `CNc1nccc(-c2ccc3c(N)n[nH]c3c2)n1` [GSK2206003], the “%Inh” value is given as 41% with FGFR1; 5% in the assay with FGFR2; 11% in the assay on FGFR3; 2% with FGFR4; 29% with FGR; 49% in the assay with FLT1. Moreover, the “%Inh” value is recorded as 14% in the assay with FLT3-autoinhibited; 50% in the assay on FLT3; 5% in the assay on FLT4; 6% in the assay on FRK; 17% with FYN; 69% in the assay on GAK. Further, the “%Inh” value with GCN2(Kin.Dom.2,S808G) was determined as 0%; in the assay with GRK1 it was 0%; in the assay on GRK2 it was 15%; in the assay on GRK3, 23%; with GRK4 it was 46%; in the assay with GRK7 it was 14%. The “%Inh” value in the assay with GSK3A was 14%; with GSK3B (setting [1]) it was 0%.
In the case of `O=C(Nc1n[nH]c2cc(-c3cccs3)ccc12)C1CC1` [SB-731284], the “%Inh” value is reported as 18% in the assay on FGFR1; 0% in the assay with FGFR2; 0% in the assay on FGFR3; 0% in the assay with FGFR4; 0% in the assay with FGR; 0% in the assay on FLT1. In addition, the “%Inh” value in the assay with FLT3-autoinhibited was 65%; in the assay on FLT3, 59%; in the assay with FLT4, 18%; in the assay with FRK, 0%; in the assay with FYN, 0%; in the assay with GAK, 0%. Moreover, the “%Inh” value with GCN2(Kin.Dom.2,S808G) amounted to 0%; in the assay with GRK1, 56%; in the assay on GRK2 it was 0%; with GRK3 it was 0%; in the assay on GRK4 it was 47%; with GRK7 it was 0%. Moreover, the “%Inh” value came out at 52% in the assay on GSK3A and 57% with GSK3B (1 µM).
As to `Cl.N#CCc1ccc(Nc2nccc(Nc3ccc(Oc4ccccc4)cc3)n2)cc1` [GW639905], the “%Inh” value was found to be 11% in the assay with FGFR1; 8% with FGFR2; 13% in the assay on FGFR3; 0% with FGFR4; 90.2% in the assay on FGR; 43% with FLT1. In addition, the “%Inh” value came out at 23% in the assay with FLT3-autoinhibited; 94.5% in the assay on FLT3; 12% in the assay on FLT4; 39% with FRK; 74% in the assay on FYN; 31% in the assay with GAK. For the same compound, the “%Inh” value in the assay on GCN2(Kin.Dom.2,S808G) came to 36%; with GRK1, 0%; in the assay with GRK2, 0%; in the assay on GRK3 it was 45%; in the assay on GRK4 it was 0%; with GRK7 it was 0%. The entries for the “%Inh” value with GSK3A and with GSK3B (setting [1]) were 0% and 8%, respectively.
As to `CC(C)c1nc(-c2cccc(NS(=O)(=O)c3c(F)cccc3F)c2)c(-c2ccnc(Nc3ccc(N4CCOCC4)nc3)n2)s1.Cl` [GSK1723980], the “%Inh” value is recorded as 14% with FGFR1; 0% in the assay on FGFR2; 4% with FGFR3; 0% in the assay on FGFR4; 98.4% with FGR; 98.3% in the assay with FLT1. The “%Inh” value with FLT3-autoinhibited was determined as 0%; in the assay with FLT3 it was 66%; in the assay with FLT4, 99.9%; with FRK, 96.3%; in the assay on FYN, 98.6%; in the assay with GAK, 91.2%. Moreover, the “%Inh” value in the assay with GCN2(Kin.Dom.2,S808G) is reported as 100%; with GRK1 it was 9%; in the assay with GRK2, 0%; in the assay on GRK3, 0%; with GRK4, 0%; with GRK7, 0%. The “%Inh” value is given as 74% in the assay with GSK3A and 15% in the assay with GSK3B (setting [1]).
Consider `CCOc1nccc(-c2c(-c3ccc(F)cc3)ncn2C2CCNCC2)n1` [SB-249175], for which the “%Inh” value in the assay with FGFR1 came out at 25%; in the assay on FGFR2, 3%; with FGFR3 it was 11%; in the assay with FGFR4 it was 4%; in the assay on FGR, 0%; in the assay on FLT1 it was 18%. Besides, the “%Inh” value stood at 18% in the assay on FLT3-autoinhibited; 39% with FLT3; 2% in the assay with FLT4; 6% in the assay on FRK; 6% in the assay with FYN; 8% in the assay on GAK. For the same compound, the “%Inh” value was found to be 40% with GCN2(Kin.Dom.2,S808G); 11% in the assay on GRK1; 3% with GRK2; 0% in the assay with GRK3; 15% in the assay on GRK4; 14% with GRK7. Also, the “%Inh” value in the assay on GSK3A was determined as 0%; with GSK3B (setting [1]), 49%.
`COc1cccc(CC(=O)N2CCc3cc(-c4cn(C)c5ncnc(N)c45)ccc32)c1` [GSK2608899]: the “%Inh” value in the assay with FGFR1 came to 22%; with FGFR2, 0%; in the assay on FGFR3, 0%; in the assay on FGFR4, 0%; in the assay on FGR, 15%; with FLT1, 59%. Also, the “%Inh” value was found to be 0% in the assay with FLT3-autoinhibited; 66% with FLT3; 0% in the assay with FLT4; 0% in the assay with FRK; 9% in the assay with FYN; 31% with GAK. For the same compound, the “%Inh” value in the assay on GCN2(Kin.Dom.2,S808G) was 70%; in the assay with GRK1, 0%; with GRK2 it was 0%; in the assay with GRK3 it was 0%; in the assay with GRK4, 9%; in the assay with GRK7, 0%. Moreover, the entries for the “%Inh” value in the assay on GSK3A and in the assay on GSK3B (setting [1]) were 0% and 15%, respectively.
Regarding `N#CC1(c2cccc(C(=O)Nc3cccc(Oc4ccc5nc(NC(=O)C6CC6)sc5n4)c3)c2)CC1`, the “%Inh” value with FGFR1 came to 92.7%; in the assay with FGFR2 it was 95.3%; in the assay with FGFR3 it was 70%; in the assay on FGFR4, 70%; with FGR, 88%; in the assay with FLT1 it was 98.5%. In addition, the “%Inh” value in the assay with FLT3-autoinhibited is listed as 16%; in the assay with FLT3, 96%; in the assay on FLT4, 100%; in the assay on FRK it was 98%; in the assay on FYN, 92%; in the assay on GAK it was 0%. Also, the “%Inh” value in the assay with GCN2(Kin.Dom.2,S808G) is recorded as 0%; in the assay on GRK1, 12%; in the assay with GRK2 it was 0%; in the assay on GRK3 it was 0%; with GRK4, 0%; in the assay on GRK7, 0%. Moreover, the figures for the “%Inh” value in the assay with GSK3A and with GSK3B (setting [1]) were 24% and 0%, respectively.
Regarding `Cc1cc(-c2c(-c3ccc(F)cc3)ncn2CCCN2CCOCC2)nc(N)n1` [SB-222517], the “%Inh” value in the assay with FGFR1 turned out to be 20%; in the assay on FGFR2, 0%; in the assay with FGFR3 it was 0%; in the assay on FGFR4, 0%; in the assay with FGR, 9%; in the assay with FLT1, 0%. Besides, the “%Inh” value in the assay with FLT3-autoinhibited is 0%; in the assay on FLT3, 27%; in the assay with FLT4, 0%; with FRK it was 0%; with FYN, 0%; with GAK it was 5%. In addition, the “%Inh” value is 0% in the assay with GCN2(Kin.Dom.2,S808G); 31% in the assay with GRK1; 0% in the assay on GRK2; 4% in the assay with GRK3; 20% in the assay on GRK4; 0% in the assay with GRK7. For the same compound, the “%Inh” value in the assay with GSK3A is given as 0%; in the assay on GSK3B (setting [1]) it was 32%.
With `CSc1ccc(NC2=C(c3ccc(Cl)cc3)C(=O)NC2=O)cc1` [SB-317658], the “%Inh” value in the assay with FGFR1 was 0%; with FGFR2 it was 9%; in the assay with FGFR3 it was 6%; in the assay on FGFR4 it was 0%; in the assay with FGR it was 29%; in the assay with FLT1, 5%. The “%Inh” value amounted to 5% in the assay with FLT3-autoinhibited; 1% in the assay with FLT3; 3% with FLT4; 0% in the assay with FRK; 4% with FYN; 12% in the assay with GAK. Further, the “%Inh” value in the assay with GCN2(Kin.Dom.2,S808G) was found to be 0%; in the assay with GRK1 it was 2%; with GRK2, 21%; with GRK3, 12%; with GRK4, 5%; in the assay with GRK7 it was 26%. In addition, the “%Inh” value was 37% in the assay on GSK3A and 0% with GSK3B (1 µM).
